Screens: PubChem BioAssay, National Center for Advancing Translational Sciences (NCATS)
Rows were chosen to be rich in hits. Some 6% of all compounds tested hit in one or more screens of this group.
D1 agonist – human D1 receptor agonism | HEK293 T-REx D1 cells, calcium flux, agonist mode | activation, % at 2 µM | actives 1% (n = 360,000) | AID 504660; in the data active = activation above about 30%; also: 0% is about no effect
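Inducible HEK293 T-REx D1 cells, force-coupled to calcium signalling, were plated at 4000 cells/well with tetracycline and held overnight at 30 C. After no-wash calcium dye loading, compound-evoked calcium rise over 180 s flagged agonists.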
D1 PAM – human D1 dopamine receptor positive modulation; HEK293 TREx D1 cells, calcium flux, dopamine EC20 potentiation; potentiation, % at 10 µM; P21728; AID 504651; actives 0.036% (n = 360,000); in the data active = potentiation above about 30%; also: 0% is about no effect
DRD3 agonist – activates the human D3 dopamine receptor | actives 0.58% (n = 410,000) | D3R DiscoveRx beta-arrestin cells, luminescence, 90 min | max activation, % | P35462; in the data active = max activation above about 30%; also: 0% is about no effect
Target sequence (P35462 whole entry, looked up): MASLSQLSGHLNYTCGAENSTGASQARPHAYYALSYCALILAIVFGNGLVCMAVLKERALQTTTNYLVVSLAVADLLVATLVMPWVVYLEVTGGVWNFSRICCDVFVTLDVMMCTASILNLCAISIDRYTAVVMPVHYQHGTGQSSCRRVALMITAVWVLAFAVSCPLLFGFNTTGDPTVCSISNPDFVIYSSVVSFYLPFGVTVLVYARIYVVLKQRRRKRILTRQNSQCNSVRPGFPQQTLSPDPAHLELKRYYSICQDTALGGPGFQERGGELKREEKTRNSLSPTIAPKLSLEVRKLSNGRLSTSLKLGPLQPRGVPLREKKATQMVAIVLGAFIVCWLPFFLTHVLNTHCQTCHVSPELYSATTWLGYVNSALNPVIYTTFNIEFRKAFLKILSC
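Agonist-mode cell screen: cells plated at 1500/well and incubated overnight at 37 °C, then exposed to library compounds for 90 min at 37 °C. Detection reagent was added for 30–60 min at room temperature, and luminescence was read.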
D1 antag – blocks dopamine activation of the human D1 receptor; HEK293 TREx D1 cells, calcium flux, dopamine EC80; active compounds read low; actives 3.2% (n = 360,000); activity change, negative = inhibition, % at 10 µM; in the data active = activity change below about -30%; also: % is scaled to controls: 0 for no effect and ±100 for the full control effect
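Calcium flux readout: force-coupled, inducible Hek293 Trex D1 line, cells induced overnight at 30 C with tetracycline, dye-loaded 30–90 min at RT. Antagonism scored against EC80 dopamine challenge given 180 s after compound.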
DRD3 antagonist – D3 dopamine receptor (human) antagonism; P35462; D3R cells, DiscoveRx beta-arrestin luminescence, antagonist mode; active compounds read low; max response, negative = inhibition, %; actives 2.5% (n = 360,000); AID 652054; in the data active = max response below about -50%; inconclusive = no clear call, values can overlap the other calls; also: % is scaled to controls: 0 for no effect and ±100 for the full control effect
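Cells plated overnight at 1500 cells/well, then exposed to library compounds with dopamine controls for 90 minutes at 37 degrees C. DiscoveRx reagent added for 30–60 minutes at room temperature; luminescence read, quantitative HTS format.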
BCR signal inh – chronic active BCR signaling inhibition | ABC-DLBCL IkBa-CBG/CBR reporter, luminescence ratio, 4 h | Potency, µM (titrated, usually from 46.1 µM), for inactives: at the highest dose activity change, negative = inhibition, most hits filed as inhibitors | actives 0.05% (n = 340,000); active = well fitted inhibition curve with a large enough effect in the signal ratio, with a control signal flat, not every such curve was filed as active; inconclusive = small, poorly fitted or top-dose-only effect, or effect the other way, or a change in a side signal; the % refers to the signal ratio;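 also: potency is read from the fitted curve at half-maximal effect; plate controls were basal doxycycline-induced cells for no effect and cells given 10 µM MG132 for full effect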
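Concentration-response series (up to 46 uM) were applied to TMD8 dual-reporter cells for 4 h at 37C with doxycycline. Green/red ratio, after filter-overlap correction, defined %Activity; red signal alone was normalised to basal cells and zero luminescence.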
* = called active by the depositor; u = inconclusive; x = no result shown.

SMILES	D1 agonist	D1 PAM	DRD3 agonist	D1 antag	DRD3 antagonist	BCR signal inh
COc1ccc(CNCc2cc(C)c(OC)cc2C)c(OC)c1	30*	-4	-22	-2	-12	u
O=c1oc2ccccc2c(Nc2cccc(O)c2)c1[N+](=O)[O-]	0	-5	-3	-15	-81*	u
COc1ccc(/C(C)=N/NC(=O)c2nnn(-c3nonc3N)c2-c2cccs2)cc1	57*	9	-1	6	0	-11%
CC(=O)Nc1ccc(OCc2nnc(-c3ccccc3)o2)cc1	11	-8	9	-48*	0	u
COc1ccc([N+](=O)[O-])cc1NC(=O)c1cn(-c2ccc(Cl)cc2)c(=O)c2ccccc12	4	-4	-2	-23	-53*	1%
Cc1c(Cl)cccc1NC(=S)NN	0	2	2	6	-6	u
O=c1cc(CN2CCN(Cc3ccccc3)CC2)c2ccc(O)cc2o1	2	-8	-12	-14	6	-1%
Cc1cccc(C(O)c2cnc(C)n2Cc2ccccc2)c1 (centres undefined)	x	x	-10	x	-12	x
CCCCNC(=O)c1nc(-c2cccnc2)oc1-c1ccc(OC(F)(F)F)cc1	x	x	-5	x	-4	x
CNC(=O)c1c(NC(=O)c2ccc(S(=O)(=O)N(C)c3ccccc3)cc2)sc2c1CCN(C(C)C)C2	90*	-1	4	-12	22	-1%
CCc1ccc(OCC(O)CN2CCN(c3ccccn3)CC2)cc1 (centres undefined)	-3	0	24	-9	-27	-8%
Cc1ccc(Oc2ccc(NC(=O)Cn3ccsc3=N)cc2)cc1	85*	-6	0	-29	4	u
CC1(C(=O)NCc2ccccc2)CSCC(=O)N1CC(F)(F)F (centres undefined)	x	x	4	x	15	x
COc1ccc(OCC(=O)NNC(=O)c2cc3ccccc3o2)cc1	0	-7	3	-31*	15	-2%
COc1ccc(-c2cc(-c3ccccc3)nc(NN)n2)cc1OC	4	-7	-8	2	u	0%
CC(=O)Nc1cccc(C(=O)N/N=C/c2cccc(C)n2)c1	3	-3	4	-11	12	u
COc1cc(O)cc(/C=C/c2ccccc2)c1	x	x	70*	x	6	x
COc1ccc(N2CCN(CCCn3cnc4c(OC)ncnc43)CC2)cc1	x	x	5	x	-8	x
CCc1cc(=O)oc2cc(C)cc(OCC(=O)N3CCC(C(=O)NC(C)C)(c4ccccc4)CC3)c12	1	-8	18	-38*	60	6%
CC(=O)Nc1ccc2c(c1)nc(CN1CCCC1)n2C	3	-3	-33	0	-50*	-13%
COc1ccc(C2C(C(N)=O)=C(C)Nc3nc(SCc4ccccc4Cl)nn32)cc1OC (centres undefined)	1	0	-11	15	x	x
CC(C)Cc1nc(C(N)=O)c2[nH]c(=O)n(-c3ccc(F)cc3)c2n1	1	-2	2	6	3	u
Cc1ccccc1C(=O)Nc1ccc(-c2nc3ccc(C(=O)c4ccccc4)cc3[nH]2)cc1	4	-5	-10	-42*	-29	12%
COc1ccc(/C=N/NC(=O)c2nc(-c3ccccc3)n(-c3ccccc3)n2)c(O)c1	8	-8	4	-61*	-11	-1%
COc1ccc(OC)c(CN2CCN(CCCc3ccccc3)C(CCO)C2)c1 (centres undefined)	-3	-4	-26	21	-87*	-2%
SMILES	D1 agonist	D1 PAM	DRD3 agonist	D1 antag	DRD3 antagonist	BCR signal inh
Cc1ccc(-n2nc(C)c3c(C(F)(F)F)cc(-c4cccnc4)nc32)cc1C	0	1	14	-50*	x	x
C=CCn1c(=O)c2c(nc3n2CC(C)CN3c2cccc(OC)c2)n(C)c1=O (centres undefined)	3	x	-10	15	-69*	u
O=c1cc(-c2ccccc2)oc2ccc(O)cc12	0	-1	-6	2	14	-6%
COc1ccccc1-c1cn(CC[C@@H]2CC[C@H](NC(=O)C3CCC3)[C@@H](CO)O2)nn1	x	x	-9	x	-12	x
CNC(=O)c1cn(-c2ccccc2)c(=O)c2ccccc12	0	-11	-18	-73*	-26	-2%
CCOc1cc(C(=O)Nc2ccccc2N2CCN(S(C)(=O)=O)CC2)cc(OCC)c1OCC	1	-4	1	-64*	23	u
O=C(CSC1=NCCN1)Nc1cccc(C(F)(F)F)c1	5	-7	-11	-15	-65*	u
COCCn1nnnc1SCC(=O)c1ccc(F)cc1	-1	5	-3	2	-67*	18%
COc1ccccc1NS(=O)(=O)c1cc2c(cc1Cl)NC(=O)CO2	0	-3	0	-11	x	x
OC(COc1ccc2c(c1)OCO2)CN1CCCCC1 (centres undefined)	2	-4	-13	-3	-7	0%
Cc1nc2scc(C)n2c(=O)c1S(=O)(=O)Nc1cccc(C(F)(F)F)c1	22	-2	6	-24	x	x
COc1ccc(CSC(=N)N)cc1[N+](=O)[O-]	3	4	-13	3	14	u
COc1cc(OC)c(N(C)S(=O)(=O)c2cccc(C(=O)OCC(=O)c3c[nH]c4ccccc34)c2)cc1Cl	3	5	33*	6	14	-3%
CCCCCCCC1CC(CSc2ncn[nH]2)OC1=O (centres undefined)	-2	-7	-12	-13	27	u
O=S(=O)(c1ccc2c(c1)OCCO2)N1CCN(S(=O)(=O)c2cccc[n+]2[O-])CC1	0	2	x	-29	x	x
CCCCCn1c(=N)n(CC(O)COc2ccccc2OC)c2ccccc21 (centres undefined)	26	-3	-6	-1	u	u
COc1ccc(CC(=O)Nc2cc(C)on2)cc1OC	-2	1	-11	35	7	-5%
c1ccc(CNc2c3c(nc4ncnn24)CCC3)cc1	6	-4	-6	-53*	-1	0%
O[C@@H]1C[C@H](c2ccc(Cl)cc2)N(Cc2cccs2)C[C@H]1n1cc(-c2ccc(F)cc2)nn1	x	x	3	x	6	x
O=C(NCCc1ccc(Cl)cc1)C1COc2ccccc2C1 (centres undefined)	0	6	-9	-4	x	x
COc1ccc(-c2cc(=O)c3cc(O)ccc3o2)cc1	-2	-2	-15	-34*	10	u
CC(C)C(=O)Nc1ccc2c(c1)nc(CCN1CCN(c3ccccn3)CC1)n2C	2	0	62*	2	22	u
